USP28 inh = inhibitors of human USP28 deubiquitinase; purified USP28, Ub-rhodamine cleavage fluorescence, 30 min; inhibition, % at 25 µM; hit rate 3% among 47,000; AID 1645857
Target sequence (Q96RU2 whole entry, looked up): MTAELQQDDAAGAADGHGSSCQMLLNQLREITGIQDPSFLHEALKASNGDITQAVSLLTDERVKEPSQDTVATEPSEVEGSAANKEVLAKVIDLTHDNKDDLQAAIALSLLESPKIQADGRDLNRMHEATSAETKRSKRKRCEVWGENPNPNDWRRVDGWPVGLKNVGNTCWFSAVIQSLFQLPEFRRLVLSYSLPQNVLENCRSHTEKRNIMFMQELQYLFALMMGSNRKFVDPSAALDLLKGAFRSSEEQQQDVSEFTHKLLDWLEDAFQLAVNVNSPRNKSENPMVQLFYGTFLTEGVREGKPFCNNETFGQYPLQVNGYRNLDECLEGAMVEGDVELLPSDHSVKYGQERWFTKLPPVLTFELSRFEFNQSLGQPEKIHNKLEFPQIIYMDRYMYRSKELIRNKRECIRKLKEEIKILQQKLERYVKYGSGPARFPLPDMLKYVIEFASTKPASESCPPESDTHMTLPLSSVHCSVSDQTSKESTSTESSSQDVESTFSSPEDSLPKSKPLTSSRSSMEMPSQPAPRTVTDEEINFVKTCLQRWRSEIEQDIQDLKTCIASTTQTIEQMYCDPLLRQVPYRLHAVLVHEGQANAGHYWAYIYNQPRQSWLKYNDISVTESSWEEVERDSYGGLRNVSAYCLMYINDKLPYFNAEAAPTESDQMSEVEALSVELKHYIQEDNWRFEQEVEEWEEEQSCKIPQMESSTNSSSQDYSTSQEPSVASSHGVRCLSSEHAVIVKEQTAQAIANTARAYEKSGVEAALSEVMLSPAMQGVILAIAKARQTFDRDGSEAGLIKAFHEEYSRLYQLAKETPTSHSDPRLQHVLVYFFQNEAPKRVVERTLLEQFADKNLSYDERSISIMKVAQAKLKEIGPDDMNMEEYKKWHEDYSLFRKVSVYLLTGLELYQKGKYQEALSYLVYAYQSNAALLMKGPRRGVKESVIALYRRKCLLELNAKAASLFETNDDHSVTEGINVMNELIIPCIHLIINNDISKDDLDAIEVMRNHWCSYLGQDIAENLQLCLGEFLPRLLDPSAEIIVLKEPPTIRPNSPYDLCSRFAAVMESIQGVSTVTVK
USP17 inh = human USP17-like deubiquitinase inhibition; AID 1645855; purified USP17, Ub-rhodamine cleavage fluorescence, 3 h; A8MUK1; hit rate 6.5% among 47,000; inhibition, % at 50 µM
USP30 block = blocks human USP30 ubiquitin-rhodamine cleavage; inhibition, % at 25 µM; Q70CQ3; hit rate 5.3% among 47,000; purified USP30, Ub-rhodamine cleavage fluorescence
USP8 block = blocks human USP8 ubiquitin-rhodamine cleavage; P40818; purified USP8, Ub-rhodamine cleavage fluorescence, 30 min; inhibition, % at 20 µM; hit rate 4.2% among 47,000; AID 1645853
USP10 inh = blocks human USP10 ubiquitin-rhodamine cleavage; Q14694; purified USP10, Ub-rhodamine fluorescence, 60 min; inhibition, % at 20 µM; hit rate 1.1% among 47,000
* marks the source's active call; other numbers are inactive results; . = no result shown. Hits are enriched below; roughly 13% of the tested compounds scored in any of these assays. Cut-off read from the data, not from the text of the source: active = inhibition above about 30%; inactive = the rest.

SMILES	USP28 inh	USP17 inh	USP30 block	USP8 block	USP10 inh
NC(=O)c1ccc(NC(=O)Cc2cc(-c3ccc(F)cc3)on2)cc1	-8	39*	-41	-8	-4
Cc1cc(C)c2nc(N3CCCC(C(=O)NCc4ccccc4C)C3)sc2c1 (stereo not drawn)	19	33*	19	27	4
Cn1nccc1C(=O)N[C@@H]1C[C@@H](Oc2cccc(F)c2)[C@H](O)[C@H]1N1CCC(O)CC1	-25	-28	-195	-50	-5
COc1ccc(NC(=O)c2nnn(-c3ccccc3)c2C)cc1Cl	7	10	-4	0	4
Cc1cccc(NC(=O)c2cnc(N3CCCCC3)c3ccccc23)n1	21	10	-24	36*	-3
CC(C)N(Cc1cc(=O)[nH]c2ccccc12)C(=O)c1ccccc1	-7	-3	-10	0	0
Cc1nn(-c2ccccc2)c(N2CCCC2)c1/C=C(\C#N)c1nc2ccccc2s1	-154	-108	-398	-127	-10
O=C1NC2(CCN(C(=O)NCc3ccccc3)CC2)[C@@H]2CN(Cc3cccnc3)C[C@H]12	2	-2	-2	0	-5
O=C1CN(Cc2cccc(F)c2)S(=O)(=O)c2ccccc2N1Cc1ccccc1F	6	6	31*	3	12
COc1ccc(C2=Nc3ccccc3SC(c3ccccc3)C2)cc1 (stereo not drawn)	15	19	9	41*	6
N[C@@H]1CC[C@@H](Oc2cccnc2)[C@H](O)[C@H]1N1CCCCC1	2	-1	3	2	-3
COc1ccc(-c2nc3nc(C)c(Cc4ccccc4)c(=O)n3[nH]2)cc1	19	74*	51*	7	7
Cn1nc(C(=O)N2CCC(c3ccccc3)C2)c2c1-c1ccsc1CC2 (stereo not drawn)	29	46*	32*	74*	17
COc1cccc(C(=O)Nc2nonc2-c2ccc(C(C)C)cc2)c1	13	15	29	44*	18
O=C(Cc1cccc2ccccc12)Nc1nc2ccc(Br)cc2s1	11	-21	-5	-88	0
CSc1cccc(NC(=O)C2Cc3ccccc3CN2C(=O)c2ccco2)c1 (stereo not drawn)	0	31*	-24	11	-4
COc1ccc(CNC(=O)Cc2c(C)n[nH]c2C)c(OC)c1	-6	-3	-3	3	0
COc1ccc(NC(=O)COc2ccc(C(=O)c3ccc(F)cc3)cc2)c(OC)c1	-1	10	9	9	1
CC1(C(=O)NCc2ccccc2)Cn2c(cc3ccccc32)C(=O)N1Cc1ccccc1 (stereo not drawn)	23	50*	0	-162	16
COc1ccc(-c2cc3c(=O)n(CC(=O)Nc4ccccc4Cl)ccn3n2)cc1	10	55*	6	-2	6
Cc1ccc(NC(=O)CSc2nncc3ccccc23)cc1	0	25	3	1	1
CCOc1cc(NC(=O)C2CC2)c(OCC)cc1NC(=O)c1cccs1	6	21	14	0	0
Cc1nc(C2CCCN2C(=O)c2ccccn2)nc2c1CC(=O)N2CCc1ccccc1F (stereo not drawn)	-60	7	-320	61*	-7
O=C(C1COc2ccccc2O1)N1CCN(CC(=O)N(c2ccccc2)C2CCCCC2)CC1 (stereo not drawn)	7	12	27	20	0
CC1OC2CC(O)C1(O)C1=C2C(=O)c2c(O)c3c(c(O)c2C1=O)[C@H](C)O[C@H]1CC(=O)O[C@@H]31 (stereo partly drawn)	11	56*	-81	-71	-10
SMILES	USP28 inh	USP17 inh	USP30 block	USP8 block	USP10 inh
COc1ccccc1CC(=O)N1CCC(Nc2ncnc3c2CCC3)C1 (stereo not drawn)	-6	-7	0	-23	-2
Nc1c(-c2nc(-c3ccccc3Cl)no2)nnn1-c1ccc(Cl)cc1	20	43*	40*	94*	60*
COc1ccc(N(CC(=O)NC2CCCCC2)C(=O)c2ccc(-c3ccccc3)[nH]2)cc1OC	-8	78*	-11	3	25
COC(=O)C(Cc1c[nH]c2ccccc12)NC(=O)c1ccc2c(c1)OCO2 (stereo not drawn)	-16	-17	-26	-15	-2
Cc1ccc(CN=C2C(c3ccc(C)c(C)c3)=Nc3ncnn32)cc1	1	0	1	13	1
CCN1C(=O)[C@H]2CN(CCOC)C[C@H]2C12CCN(C(=O)c1cccnc1)CC2	-10	-14	-12	-73	-1
CC(Nc1ncnc2cc(-c3ccc(Cl)cc3)sc12)c1ccccn1 (stereo not drawn)	7	-19	0	57*	14
CC1CCC(NC(=O)c2ccccc2N2C(=O)N3CCc4c([nH]c5ccccc45)[C@@]3(C)C2=O)CC1 (stereo partly drawn)	-2	5	-9	-3	-1
CC(C)=CCc1c(O)cc2c(c1C)OC(=O)c1c(C)c(Cl)c(O)c(CO)c1O2	49*	37*	39*	10	48*
Cc1ccc2c(Nc3ccccc3)c(-c3nc(C4CC4)no3)cnc2n1	48*	5	-189	-6	-2
CCNC(=O)OC1CN(C(=O)C2CC2)CCC(=O)N(C)c2ccccc21 (stereo not drawn)	8	11	21	3	0
Cc1ccc(C)n1-c1cc([N+](=O)[O-])ccc1N1CCN(S(=O)(=O)c2cn(C)cn2)CC1	15	13	12	-95	-1
O=C(CN1C(=O)CCCc2cc(S(=O)(=O)N3CCCCC3)ccc21)NC1CCCC1	-8	-8	3	-2	-1
O=C(Cn1c(=O)[nH]c2ccccc2c1=O)NCc1ccccc1Cl	6	40*	17	55*	14
Cc1cc(C(=O)NC2(O)C(=O)c3ccccc3C2=O)n(C)n1	23	94*	36*	82*	38*
Cc1cccc(OCC(=O)N(C)Cc2cc(=O)[nH]c3ccccc23)c1	14	22	27	30*	1
CC(C)N1C(=O)C2COCCN2C(=O)c2cc3c(cc21)OCO3 (stereo not drawn)	.	37*	.	-3	1
O=C(NCC(c1ccco1)N1CCOCC1)c1ccccc1F (stereo not drawn)	0	-23	-42	4	3
CCOC(=O)CC(NC(=O)CCc1c(C)nc2c(c1C)c(=O)n(C)c(=O)n2C)c1ccc(C)cc1 (stereo not drawn)	4	14	31*	3	-5
O=C(Nc1nnc(-c2cc(Cl)ccc2Cl)o1)C1CC1	15	-18	17	3	3
CCc1ccccc1OCCOCCN1CCN(C)CC1	-2	-34	-17	2	-1
O=C(Nc1ccccc1F)c1cncc(NS(=O)(=O)c2ccccc2)c1	2	5	3	8	0
Fc1cc(F)c2[nH]cc(-c3nnnn3-c3ccc4ccccc4c3)c2c1	45*	.	71*	55*	31*
